Drawing on PubChem BioAssay (NCATS), this text covers Potency for 40 compounds.

Values joined by “and” are separate entries in the source; they are usually repeats but may differ in a detail not shown here. Equal values may be shown once. Inconclusive results are not listed. Entries that show only a call come without a potency. Some compounds were tested as several samples or in several runs, with calls that do not always agree. Active and inactive are the calls of the source. Calls follow the shape of the dose curve; as a rule, active = well fitted inhibition curve with a large enough effect; inconclusive = small, poorly fitted or top-dose-only effect; inactive = no such curve, though single readings can be large or run the other way.
Potency is read from the fitted curve at half-maximal effect.

The nature of the assay: Primary qHTS for inhibitors of nuclear receptor binding SET domain protein 2 (NSD2) in an RCH-ACV wild type WT cells (2C) (AID 1645877). Also: nearly all actives have a fitted effect of over 70% in size. To be noted: RCH-ACV (leukaemia line) NSD2 WT (2C) viability, CellTiter-Glo, 72 h; series mostly up to 44.9 µM. The text has this: Assay Provider: Jonathan D. Licht, MD
University of Florida College of Medicine, Gainesville, FL
Mutations in epigenetic regulators are common in relapsed pediatric acute lymphoblastic leukemia (ALL). Here, we uncovered the mechanism underlying the relapse of ALL driven by an activating mutation of the NSD2 histone methyltransferase (p.E1099K). […] Correction of this mutation restored glucocorticoid sensitivity. The transcriptional response to glucocorticoids was blocked in NSD2 mutant cells due to depressed glucocorticoid receptor (GR) levels and the failure of glucocorticoids to autoactivate GR expression. […] Pre-treatment of NSD2 p.E1099K cell lines and PDX samples with PRC2 inhibitors reversed glucocorticoid resistance in vitro and in vivo.
High-throughput drug screening of isogenic RCH-ACV cell lines was performed at the National Center for Advancing Translational Science (NCATS), National Institutes of Health as previously described (1). Briefly, isogenic RCH-ACV NSD2 p.E1099K mutant (9B) and WT cells (2C) were plated at 500 cells/well in a 1536-well plate with a 72-hour incubation with compounds prior to addition of CellTiter-Glo to assess cell viability. NCATS libraries screened include: NPC, MIPE 5.0, Kinase and NPACT. To determine compound activity in the qHTS assay, the concentration-response data for each sample was plotted and modeled by a four-parameter logistic fit yielding IC50 and efficacy (maximal response) values. The area under the curve (AUC) of the dose-response curve ensures both efficacy (magnitude of cell killing) and potency (concentration that elicits cell killing) are accounted for in the analysis of activity.
1. Tobie D Lee, Olivia W Lee, Kyle R Brimacombe, Lu Chen, Rajarshi Guha, Sabrina Lusvarghi, Bethilehem G Tebase, Carleen Klumpp-Thomas, Robert W Robey, Suresh V Ambudkar, Min Shen, Michael M Gottesman, Matthew D Hall. A High-Throughput Screen of a Library of Therapeutics Identifies Cytotoxic Substrates of P-glycoprotein. Mol Pharmacol. 2019, Nov;96(5):629-640.
On to `CC(=O)CC(c1ccccc1)c1c(O)c2ccccc2oc1=O` (stereo not given), for which the Potency entry is “inactive”. On to `Cc1cccc(Nc2ccncc2S(=O)(=O)NC(=O)NC(C)C)c1`, for which the Potency entry was “inactive”. Take `CCn1cc(C(=O)O)c(=O)c2cc(F)c(N3CCNCC3)cc21`: the Potency result was “inactive”.

As for `O=c1oc2c(O)c(O)cc3c(=O)oc4c(O)c(O)cc1c4c23`, the Potency entry is “inactive”.

For `COC(c1ccccc1)(c1ccccc1)[C@H](Oc1nc(C)cc(C)n1)C(=O)O`, the Potency result is “inactive”. Regarding `CNNCc1ccc(C(=O)NC(C)C)cc1`, the Potency result was “inactive”. Consider `CC(=O)[C@H]1CC[C@H]2[C@@H]3CC=C4C[C@@H](O)CC[C@]4(C)[C@H]3CC[C@]12C`, for which the Potency result is “inactive”. For the compound `CCOC(=O)c1ccc(C#Cc2ccc3c(c2)C(C)(C)CCS3)nc1`, the Potency entry is “inactive”. As to `CCCCS(=N)(=O)CCC(N)C(=O)O` (stereo not given), the Potency entry was “inactive”. As for `C#CCN[C@@H]1CCc2ccccc21`, the Potency entry was “inactive”. In the case of `NC1(c2ccc(-c3nc4ccn5c(=O)[nH]nc5c4cc3-c3ccccc3)cc2)CCC1`, the Potency is 21.1 nM (active) and 81.7 nM (active) and 332 nM (active). In the case of `Nc1ccc(S(=O)(=O)Nc2ccccn2)cc1`, the Potency result is “inactive”. Consider `CC[C@H](NC(C)C)[C@H](O)c1ccc(O)c2[nH]c(=O)ccc12`, for which the Potency entry was “inactive”. On to `C1CCC(C(CC2CCCCN2)C2CCCCC2)CC1` (stereo not given), for which the Potency was 8.33 µM (active). To `NNC(=O)c1ccncc1` belongs “inactive”; to `Cc1nnc(NS(=O)(=O)c2ccc(N)cc2)s1`, “inactive”. To `COc1cc([C@@H]2c3cc4c(cc3[C@H](O)[C@H]3COC(=O)[C@H]23)OCO4)cc(OC)c1OC` belongs 6 nM (active) and 29.5 nM (active); to `OCc1ccc(-c2nn(Cc3ccccc3)c3ccccc23)o1`, 4.17 µM (active); to `CCCOc1ccc(C(=O)OCCN(CC)CC)cc1N`, “inactive”. Regarding `Nc1[nH]c(=O)ncc1F`, the Potency entry is “inactive”.

For `CNS(=O)(=O)CCc1ccc2[nH]cc(C3CCN(C)CC3)c2c1`, the Potency entry is “inactive”. In the case of `CC(C)C1CCC(C(=O)N[C@H](Cc2ccccc2)C(=O)O)CC1` (stereo not given in full), the Potency result was “inactive”.

With `O=S(=O)(O)CCS`, the Potency entry was “inactive”. To `COc1c(N2CCNC(C)C2)c(F)cc2c(=O)c(C(=O)O)cn(C3CC3)c12` (stereo not given) belongs “inactive”.

For `CC[C@H](C)C(=O)O[C@H]1C[C@@H](C)C=C2C=C[C@H](C)[C@H](CC[C@@H]3C[C@@H](O)CC(=O)O3)[C@H]21`, the Potency is 8.33 µM (active). With `S=P(N1CC1)(N1CC1)N1CC1` the entry was “inactive”.

With `Cc1ncc([N+](=O)[O-])n1CCO`, the Potency result is “inactive”.

As for `CN(C)CCc1c[nH]c2ccc(C[C@H]3COC(=O)N3)cc12`, the Potency result was “inactive”. Consider `CCn1cc(C(=O)O)c(=O)c2cc(F)c(N3CCN(C)CC3)cc21`, for which the Potency result is “inactive”.

`COc1cc2c(Nc3ccc(Br)cc3F)ncnc2cc1OCC1CCN(C)CC1`: the Potency is 5.15 µM (active) and 16.6 µM (active). On to `Cc1ccc(S(=O)(=O)N[C@@H](Cc2ccccc2)C(=O)CCl)cc1`, for which the Potency is 11.8 µM (active). On to `CCCN[C@H]1CCc2nc(N)sc2C1`, for which the Potency entry is “inactive”. Regarding `CNCC[C@H](Oc1cccc2ccccc12)c1cccs1`, the Potency is 23.7 µM (active).

Take `O=c1cc(O)c(Cl)c[nH]1`: the Potency result is “inactive”.

For `COc1ncnc(NS(=O)(=O)c2ccc(N)cc2)c1OC`, the Potency result is “inactive”. As to `COc1cc(NCc2ccc3nc(N)nc(N)c3c2C)cc(OC)c1OC`, the Potency was 15 nM (active) and 1.18 µM (active). Turning to `OC(Cn1cncn1)(Cn1cncn1)c1ccc(F)cc1F`, the Potency result is “inactive”.

Regarding `CCn1cc(C(=O)O)c(=O)c2cc(F)c(N3CCNCC3)nc21`, the Potency result is “inactive”.

As to `O=C(O)CSCC(=O)NC1CCSC1=O` (stereo not given), the Potency entry was “inactive”. Turning to `CC(C)(Sc1cc(C(C)(C)C)c(O)c(C(C)(C)C)c1)Sc1cc(C(C)(C)C)c(O)c(C(C)(C)C)c1`, the Potency entry was “inactive and 8.33 µM (active)”.
